Experimental findings from PubChem BioAssay (NCI) are described below.

Each structure is given as a SMILES string. Compounds without any hit were thinned out: in the full panel of roughly 83,000, 20% have a hit.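 Percent growth is the endpoint: 0 to 100 indicates growth inhibition (40 means 60% inhibition), 0 means no net growth, and negative values indicate cell death.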 Values without a mark were called inactive. Activity calls are given as the source filed them. The calls were made as follows: active = growth percent below 10; inactive = the rest.

Test systems include HCT-15 colon; HT29 colon; SNB-75 CNS; SNB-19 CNS; U251 CNS; PC-3 prostate; SK-MEL-5 melanoma; UACC-62 melanoma; LOX IMVI melanoma; SK-MEL-28 melanoma.
What all share (assay): NCI-60 one-dose screen, 48 h (100 = growth as untreated, 0 = no growth, -100 = all killed)
Details in all cases: 10 µM unless noted

As to `Cc1ccc(Nc2oc(-c3ccccc3)nc2[P+](c2ccccc2)(c2ccccc2)c2ccccc2)cc1`, the growth in the experiment with HCT-15 colon was -34.4% (active); with HT29 colon it was -28.1% (active); in the experiment with SNB-75 CNS it was -2.21% (active); with SNB-19 CNS it was 0.303% (active); in the experiment on U251 CNS, -58% (active); in the experiment on PC-3 prostate, -21.1% (active). Besides, the growth with SK-MEL-5 melanoma is -99.7% (active); in the experiment on UACC-62 melanoma, -35.4% (active); with LOX IMVI melanoma, -100% (active); with SK-MEL-28 melanoma, 1.52% (active).

As to `FC(F)(F)c1cc(N2CCCCC2)nc(NCCCNc2ccnc3cc(Cl)ccc23)n1`, the growth with HCT-15 colon is 53.2%; with HT29 colon it was 26.8%; in the experiment on SNB-75 CNS, 71.9%; with SNB-19 CNS it was 82.2%; in the experiment on U251 CNS, 67.4%; with PC-3 prostate, 45.4%. Also, the growth with SK-MEL-5 melanoma is 27.1%; with UACC-62 melanoma it was 61.9%; in the experiment with LOX IMVI melanoma it was 65.8%; in the experiment with SK-MEL-28 melanoma, 76.7%.

In the case of `CNC(=O)c1cc(Oc2cccc3nc(NC(=O)Nc4ccc(F)cc4F)ccc23)ccn1`, the growth in the experiment with HCT-15 colon is 18.1%; with HT29 colon, 35.9%; with SNB-75 CNS it was -64.4% (active); in the experiment with SNB-19 CNS, 54.8%; with U251 CNS, 14.9%; with PC-3 prostate, 38.5%. Also, the growth is 22.7% with SK-MEL-5 melanoma, 52.5% in the experiment with UACC-62 melanoma, 19.8% with LOX IMVI melanoma and 30.8% in the experiment on SK-MEL-28 melanoma.

As to `COc1cccc2cc(N(C)c3nc(C)nc4c3CCC4)ccc12`, the growth was 8.06% (active) in the experiment on HCT-15 colon; 2.44% (active) with HT29 colon; 30.5% in the experiment on SNB-75 CNS; 30.4% in the experiment with SNB-19 CNS; 5.05% (active) in the experiment with U251 CNS; 9.9% (active) with PC-3 prostate. The growth is -35.5% (active) in the experiment on SK-MEL-5 melanoma, 20.3% in the experiment on UACC-62 melanoma, 19.3% in the experiment with LOX IMVI melanoma and 70.7% with SK-MEL-28 melanoma.

In the case of `O=S(=O)(c1ccc(NCSc2nc3ccccc3s2)cc1)c1ccc(NCSc2nc3ccccc3s2)cc1`, the growth was 106% in the experiment on HCT-15 colon; 87.8% in the experiment with HT29 colon; 81.6% with SNB-75 CNS; 95.9% with SNB-19 CNS; 90.6% in the experiment with U251 CNS; 64.9% in the experiment on PC-3 prostate. Further, the growth with SK-MEL-5 melanoma was 97%; in the experiment with UACC-62 melanoma it was 83.5%; with LOX IMVI melanoma it was 91.1%; with SK-MEL-28 melanoma, 110%.

For `COc1cc(CNC(=O)CCCC/C=C/C(C)C)ccc1OCc1cn(-c2ccc(C(F)(F)F)cc2)nn1`, the growth was 59.7% in the experiment with HCT-15 colon; 79% with HT29 colon; 49.7% in the experiment with SNB-75 CNS; 76.1% with SNB-19 CNS; 46.7% with U251 CNS; 62.2% with PC-3 prostate. Moreover, the growth in the experiment with SK-MEL-5 melanoma was 97.1%; in the experiment with UACC-62 melanoma it was 84.3%; in the experiment on LOX IMVI melanoma it was 60.3%; in the experiment on SK-MEL-28 melanoma, 107%.

For `C#CCOc1cc(/C=N/Nc2nc(-c3ccc(OC)cc3)cs2)ccc1O`, the growth with HCT-15 colon was 83.1%; in the experiment on HT29 colon, 92.6%; with SNB-75 CNS it was 95.5%; with SNB-19 CNS, 91.9%; with U251 CNS, 83.8%; in the experiment with PC-3 prostate, 82.2%. The growth with SK-MEL-5 melanoma was 63.7%; with UACC-62 melanoma it was 70.8%; with LOX IMVI melanoma it was 90.9%; in the experiment with SK-MEL-28 melanoma, 97.8%.

Take `c1ccc2cc(Cn3cc[n+](Cc4ccc5ccccc5c4)c3)ccc2c1`: the growth with HCT-15 colon is 91.2%; in the experiment with HT29 colon, -31% (active); with SNB-75 CNS it was 19.3%; in the experiment with SNB-19 CNS, 29.8%; with U251 CNS, 21.8%; in the experiment on PC-3 prostate, 15.4%. The growth in the experiment with SK-MEL-5 melanoma is -46.4% (active); in the experiment with UACC-62 melanoma, 10.3%; with LOX IMVI melanoma, 37.5%; with SK-MEL-28 melanoma, 20.3%.

For the molecule `C#Cc1c(I)n(C2OC(CO[Si](C)(C)C(C)(C)C)C3OC(C)(C)OC32)c(=O)[nH]c1=O` (stereo not given), the growth with HCT-15 colon is -9.25% (active); in the experiment with HT29 colon, 38.6%; in the experiment on SNB-75 CNS, 86.8%; in the experiment on SNB-19 CNS, 94.2%; with U251 CNS, 3.76% (active); in the experiment with PC-3 prostate it was -61.1% (active). The growth was 96.6% with SK-MEL-5 melanoma, 82.1% in the experiment on UACC-62 melanoma, -80.6% (active) in the experiment on LOX IMVI melanoma and -56.7% (active) in the experiment on SK-MEL-28 melanoma.

On to `O=C(OCC(O)C(=O)NC12CC3CC(CC(C3)C1)C2)c1cccc(Br)c1` (stereo not given), for which the growth is 95.2% in the experiment on HCT-15 colon; 93.5% in the experiment with HT29 colon; 98.5% with SNB-75 CNS; 98.2% in the experiment on SNB-19 CNS; 97.5% with U251 CNS; 90.1% with PC-3 prostate. The growth with SK-MEL-5 melanoma is 103%; in the experiment on UACC-62 melanoma, 92.9%; in the experiment with LOX IMVI melanoma, 95.2%; in the experiment with SK-MEL-28 melanoma it was 103%.

On to `O=c1[nH]c(CN2CCN(c3ccccc3)CC2)nc2c(Br)cc(Br)cc12`, for which the growth was 71.5% with HCT-15 colon; 105% with HT29 colon; 95.8% with SNB-75 CNS; 108% in the experiment on SNB-19 CNS; 101% in the experiment on U251 CNS; 103% with PC-3 prostate. Besides, the growth was 109% with SK-MEL-5 melanoma, 84.4% with UACC-62 melanoma, 99.7% in the experiment with LOX IMVI melanoma and 108% in the experiment on SK-MEL-28 melanoma.

As for `CN(C)CCOc1nc2c3cc([N+](=O)[O-])ccc3nn2c2ccccc12`, the growth in the experiment on HCT-15 colon is 25.9%; in the experiment on HT29 colon, 26.1%; in the experiment on SNB-75 CNS it was 77.1%; in the experiment on SNB-19 CNS, 19.5%; with U251 CNS, 21%; in the experiment on PC-3 prostate it was 47.1%. The growth in the experiment on SK-MEL-5 melanoma was 45.6%; in the experiment on UACC-62 melanoma, 41.8%; with LOX IMVI melanoma, 20.2%; in the experiment on SK-MEL-28 melanoma it was 93.7%.
